Measured values published in PubChem BioAssay (NCATS).
Records with an inconclusive call do not appear. The source made the active and inactive calls. Unless noted, calls come from the whole dose curve; as a rule, active = well fitted curve in the direction sought with a large enough effect; inconclusive = small, poorly fitted or top-dose-only effect, or another doubt; inactive = no such curve, though single readings can be large; an effect the other way counts as inactive or inconclusive.

What was measured:
[1] = biological target: Lysosomal acid glucosylceramidase (Homo sapiens) (UniProt P04062); test: Glucocerebrosidase-p2 (AID 348; in the data active = potency below about 10 µM; note: potency is the fitted concentration of half-maximal effect); details: purified GBA, blue fluorogenic substrate, 40 min
Chain of Lysosomal acid glucosylceramidase (Homo sapiens) (P04062 whole entry, looked up): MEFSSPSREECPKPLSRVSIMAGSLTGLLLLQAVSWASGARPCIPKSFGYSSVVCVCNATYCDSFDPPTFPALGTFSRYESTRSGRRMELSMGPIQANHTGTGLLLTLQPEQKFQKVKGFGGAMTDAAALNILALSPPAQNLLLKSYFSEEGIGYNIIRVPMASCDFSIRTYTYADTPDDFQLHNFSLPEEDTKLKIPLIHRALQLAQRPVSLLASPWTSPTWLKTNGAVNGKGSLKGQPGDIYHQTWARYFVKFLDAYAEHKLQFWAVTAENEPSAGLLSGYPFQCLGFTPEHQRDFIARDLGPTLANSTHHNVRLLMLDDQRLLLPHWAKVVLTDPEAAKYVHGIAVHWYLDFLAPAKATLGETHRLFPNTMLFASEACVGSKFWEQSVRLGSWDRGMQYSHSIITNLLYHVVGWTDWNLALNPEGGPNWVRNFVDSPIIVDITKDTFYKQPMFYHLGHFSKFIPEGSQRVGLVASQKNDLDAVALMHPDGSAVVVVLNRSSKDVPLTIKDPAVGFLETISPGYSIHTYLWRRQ
Outline: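 Normal human glucocerebrosidase (0.2 nM) with blue fluorogenic substrate (80 uM final) in citrate/phosphate pH 5.9 with 10mM sodium taurocholate, 0.01% tween-20; 40 min RT, NaOH/glycine stop; fluorescence Ex 365/Em 440; AC50 from a titration from 0.6 nM upwards.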

[2] = AP1 Signaling Pathway (AID 357; active = well fitted curve in either direction with a large enough effect, not every such curve was filed as active;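 note: ME-180 reporter cells stimulated with EGF at its EC50 level; % is set by controls: 0 for no effect and ±100 for the full control effect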); details: ME-180 AP-1-bla reporter, EGF-induced, beta-lactamase ratio, 5 h; at 7.69 µM (top of the series) unless noted
Outline: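 Titration-series screen for positive or negative modulators of EC50 EGF-induced signaling in ME-180 cells carrying an AP-1-driven beta-lactamase reporter. After 5 hours at 37 degrees Celsius, CCF4 460nm/530nm emission ratio gave %Activity; AC50 values derived.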

[3] = biological target: Cytochrome P450 1A2 (Homo sapiens) (UniProt P05177); test: p450-cyp1a2 (AID 410; calls by dose curve; note: potency is the fitted concentration of half-maximal effect)
Chain of Cytochrome P450 1A2 (Homo sapiens) (P05177 whole entry, looked up): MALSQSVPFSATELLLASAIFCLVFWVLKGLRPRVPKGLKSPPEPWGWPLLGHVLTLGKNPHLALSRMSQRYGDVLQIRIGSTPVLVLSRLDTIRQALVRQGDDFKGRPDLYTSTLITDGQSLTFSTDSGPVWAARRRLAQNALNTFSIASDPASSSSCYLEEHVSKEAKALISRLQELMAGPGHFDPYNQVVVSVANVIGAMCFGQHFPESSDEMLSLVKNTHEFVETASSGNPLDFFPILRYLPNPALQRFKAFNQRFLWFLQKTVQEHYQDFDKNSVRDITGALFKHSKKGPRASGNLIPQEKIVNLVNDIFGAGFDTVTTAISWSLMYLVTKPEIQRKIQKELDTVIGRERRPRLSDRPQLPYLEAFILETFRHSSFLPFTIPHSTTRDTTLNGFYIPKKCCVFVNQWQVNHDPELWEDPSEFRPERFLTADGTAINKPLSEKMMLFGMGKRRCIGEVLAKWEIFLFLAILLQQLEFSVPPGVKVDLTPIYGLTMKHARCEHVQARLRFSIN
Outline: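 Read-out is luminescence from luciferin produced by CYP1A2 demethylation of Luciferin-ME (100uM, at Km). Detection reagent stopped the 60 min NADPH-dependent reaction; signals were normalized to 57 uM furafylline.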

[4] = NFAT Signaling Pathway (AID 444; active = well fitted curve in either direction with a large enough effect, not every such curve was filed as active;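 note: carbachol stimulus at about its EC50 of 1 µM final; % is set by controls: 0 for no effect and ±100 for the full control effect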); details: Jurkat NFAT-bla M1, carbachol, beta-lactamase ratio, 5 h; at 7.69 µM (top of the series) unless noted
Outline: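 Read-out: CCF4 FRET ratio (460 nm/530 nm) after 1 h RT dye loading, used for %activity and AC50 from titration series. Cells: Jurkat NFAT-β-lactamase/M1 line, treated with compound plus 1 uM carbachol for 5 h, 37 °C.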

[5] = Stat Signaling Pathway (AID 446; active = well fitted curve in either direction with a large enough effect, not every such curve was filed as active;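 note: ME-180 cervical cancer cells given 40 pM IL-6 alongside compound; SIE-controlled beta-lactamase reporter measured as 460/530 nm FRET emission ratio; % is set by controls: 0 for no effect and ±100 for the full control effect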); details: ME-180 SIE beta-lactamase reporter, IL-6 stimulated, 5 h; at 7.69 µM (top of the series) unless noted
Outline: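 FRET read-out (405 nm excitation, 460/530 nm emission) of a beta-lactamase reporter under a STAT-inducible element in ME-180 cervical carcinoma cells. Cells with compound receive 40 pM IL-6 for 5 h. Values are normalised to AC90 stimulation and AC90 JAK-inhibitor controls.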

[6] = biological target: Glucocorticoid receptor (Homo sapiens) (UniProt P04150); test: GR-GFP Redistribution (AID 450;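 active = compounds whose dose series gives a full or clear partial fitted curve of increased nuclear translocation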; note: potency is the fitted concentration of half-maximal effect); details: U2OS GR-GFP nuclear translocation, laser cytometry, 2 h
Chain of Glucocorticoid receptor (Homo sapiens) (P04150 whole entry, looked up, the tested form may be a part): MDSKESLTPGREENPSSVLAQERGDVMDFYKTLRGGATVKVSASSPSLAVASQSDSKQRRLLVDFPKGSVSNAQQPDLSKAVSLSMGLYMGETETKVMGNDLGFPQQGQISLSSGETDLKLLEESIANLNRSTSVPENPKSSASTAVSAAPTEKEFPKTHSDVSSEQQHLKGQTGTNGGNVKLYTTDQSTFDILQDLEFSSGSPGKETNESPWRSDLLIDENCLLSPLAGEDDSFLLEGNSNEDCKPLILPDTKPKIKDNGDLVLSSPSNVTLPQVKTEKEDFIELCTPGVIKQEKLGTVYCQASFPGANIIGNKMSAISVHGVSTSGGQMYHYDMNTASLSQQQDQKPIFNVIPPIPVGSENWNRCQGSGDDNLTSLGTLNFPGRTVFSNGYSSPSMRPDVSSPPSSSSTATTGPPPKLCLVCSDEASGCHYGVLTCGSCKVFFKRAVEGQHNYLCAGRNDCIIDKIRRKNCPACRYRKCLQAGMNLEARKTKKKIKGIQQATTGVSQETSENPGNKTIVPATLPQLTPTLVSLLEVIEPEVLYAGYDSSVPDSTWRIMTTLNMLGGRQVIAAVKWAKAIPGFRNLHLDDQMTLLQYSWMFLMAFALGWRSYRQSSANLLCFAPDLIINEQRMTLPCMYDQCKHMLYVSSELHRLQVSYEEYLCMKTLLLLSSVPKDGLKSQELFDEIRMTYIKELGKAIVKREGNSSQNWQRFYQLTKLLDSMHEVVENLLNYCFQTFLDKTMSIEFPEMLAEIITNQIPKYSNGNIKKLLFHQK

[7] = biological target: Glucocorticoid receptor (Homo sapiens) (UniProt P04150); test: GR-EFC Redistribution (AID 451; calls by dose curve; note: potency is the fitted concentration of half-maximal effect); details: CHO-K1 GR-EFC translocation, beta-gal luminescence, 2 h
Outline: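 Translocation of GR-ED fusion to nuclear EA restores b-gal, read by luminescence after 1 h room-temperature detection. Engineered CHO-K1 biosensor cells, 1,000/well, exposed 2 h at 37 C to titrations up to 46 uM final.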

[8] = biological target: Mitogen-activated protein kinase 10 (Mus musculus) (UniProt Q61831); test: JNK3 AlphaScreen Assay (AID 530; active = well fitted curve in either direction with a large enough effect, not every such curve was filed as active;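 note: kinase came from lysate of stimulated human HepG2 cells; signal reports phosphorylation of biotinylated GST-cJun 1-79 at Ser73 with 10 µM ATP; % is set by controls: 0 for no effect and ±100 for the full control effect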)
Outline: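 Kinase buffer: 20 mM Tris-HCl pH 7.6, 10 mM MgCl2, 1 mM DTT, 0.1 mM Na3VO4, 0.01% Tween-20; ATP 10 uM. Substrate biotin-GST-cJun(1-79), enzyme from activated HepG2 lysates. Detection by Ser73 phospho-antibody AlphaScreen.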

[9] = biological target: Cytochrome P450 3A4 (Homo sapiens) (UniProt P08684); test: qHTS Assay for Activators of Cytochrome P450 3A4 (AID 885); note: nearly all actives have a fitted effect of over 65% in size
Chain of Cytochrome P450 3A4 (Homo sapiens) (P08684 whole entry, looked up): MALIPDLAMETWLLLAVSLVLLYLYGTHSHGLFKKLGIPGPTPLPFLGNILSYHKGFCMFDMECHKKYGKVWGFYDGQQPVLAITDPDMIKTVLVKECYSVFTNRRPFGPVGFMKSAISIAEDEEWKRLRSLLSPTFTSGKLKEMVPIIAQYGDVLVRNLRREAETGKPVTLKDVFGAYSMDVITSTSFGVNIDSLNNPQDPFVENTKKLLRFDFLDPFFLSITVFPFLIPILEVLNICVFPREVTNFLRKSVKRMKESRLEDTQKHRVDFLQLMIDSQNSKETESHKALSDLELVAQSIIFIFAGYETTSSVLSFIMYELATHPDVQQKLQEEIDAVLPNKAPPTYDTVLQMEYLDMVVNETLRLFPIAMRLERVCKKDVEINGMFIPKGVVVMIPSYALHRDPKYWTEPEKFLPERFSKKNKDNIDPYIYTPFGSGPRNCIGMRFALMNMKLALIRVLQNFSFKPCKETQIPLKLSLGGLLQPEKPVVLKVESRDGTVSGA
Outline: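 Luminescent readout of luciferin formed from 25 uM Luciferin-PPXE (KM level) by 20 nM CYP3A4 in 200 mM KPO4, with 60 min NADPH-driven reaction at room temperature after 10 min compound exposure. Ketoconazole (57 uM) defined 100% inhibition.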

[10] = Confirmation and Secondary Assay for Modulators of Hemoglobin Beta Chain Splicing at IVS2 654 locus (AID 910);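 note: HeLa cells stably carrying EGFP split by mutant beta-globin IVS2-654 intron; per-well total GFP intensity by laser scanning cytometry after 2-day treatment; % of control where 0% means no effect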
Outline: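 Readout: per-well total peak green fluorescence (488 nm ex, 500–520 nm em) from objects 5–250 µm, reflecting correct splicing of an EGFP-654 reporter. Compounds were applied for 2 days at 37 °C to overnight-plated HeLa EGFP-654 cells; controls were DMSO and 500 nM IVS2-654 PNA.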

[11] = qHTS Assay for Lipid Storage Modulators (AID 1519; calls by dose curve); details: Drosophila S3 cells, BODIPY lipid droplet/cell ratio, laser cytometry, cells loaded with oleic acid; for activity change, negative = inhibition: at 57.5 µM (top of the series)
Outline: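 Cells seeded at 5,000 per well were treated with compounds over a concentration series and loaded with oleic acid (400 uM, as added). Lipid droplet fluorescence (488 nm excitation, 500-530 nm channel) was read by laser-scanning cytometry and normalized to 20 uM Triacsin C.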

[12] = Counterscreen qHTS for small molecule stabilizers of the endoplasmic reticulum resident proteome: GLuc-NoTag assay (AID 1508627);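 note: SH-SY5Y cells given compound then 100 nM thapsigargin to empty ER calcium; 0% = thapsigargin alone and -100% = DMSO vehicle control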
Outline: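 Counterscreen line: SH-SY5Y-GLuc-NoTag cells, treated with compound 19 hr before a 4 hr, 100 nM thapsigargin calcium depletion. Secreted Gaussia luciferase in the medium was measured by luminescence after coelenterazine was added (0.07x final), with cells unlysed.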

[13] = Confirmatory qHTS for small molecule stabilizers of the endoplasmic reticulum resident proteome: Secreted ER Calcium Modulated Protein (SERCaMP) assay (AID 1508628); note: nearly all actives have a fitted effect of over 40% in size; note: potency is the fitted concentration of half-maximal effect
Outline: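 GLuc-SERCaMP-expressing SH-SY5Y cells, pretreated 16 h with compound, are challenged with thapsigargin to empty ER calcium stores; after 4 h, coelenterazine is added directly to the medium and luminescence is imaged.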

[14] = biological target: Dual specificity protein kinase CLK4 (Homo sapiens) (UniProt Q9HAZ1); test: qHTS Assay for Inhibitors of CDC-like Kinase 4 (Kinase-Glo Assay) (AID 1770); note: % is set by controls: 0 for no effect and ±100 for the full control effect; nearly all actives have a fitted effect of over 65% in size
Chain of Dual specificity protein kinase CLK4 (Homo sapiens) (Q9HAZ1 whole entry, looked up): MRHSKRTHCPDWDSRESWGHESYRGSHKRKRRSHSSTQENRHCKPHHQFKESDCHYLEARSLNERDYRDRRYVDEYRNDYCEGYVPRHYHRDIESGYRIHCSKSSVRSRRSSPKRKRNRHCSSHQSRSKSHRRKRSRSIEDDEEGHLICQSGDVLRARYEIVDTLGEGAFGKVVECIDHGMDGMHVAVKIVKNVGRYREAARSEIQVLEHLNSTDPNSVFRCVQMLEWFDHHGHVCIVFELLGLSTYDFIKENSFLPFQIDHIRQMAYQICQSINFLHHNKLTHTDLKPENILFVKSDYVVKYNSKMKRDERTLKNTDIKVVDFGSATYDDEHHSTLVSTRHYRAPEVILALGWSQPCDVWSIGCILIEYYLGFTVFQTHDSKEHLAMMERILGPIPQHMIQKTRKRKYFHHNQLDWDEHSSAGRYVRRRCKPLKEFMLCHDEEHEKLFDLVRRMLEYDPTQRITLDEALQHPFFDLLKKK
Outline: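 Recombinant human Clk4 (25 nM) phosphorylated RS repeat peptide (100 uM) with 1 uM ATP in Tris pH 7.5/MgCl2/EGTA/DTT/Triton buffer for 4.5 h at room temperature. Residual ATP was quantified by Kinase-Glo luciferase luminescence.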

[15] = biological target: Dual specificity protein kinase CLK4 (Homo sapiens) (UniProt Q9HAZ1); test: qHTS Assay for Inhibitors of CDC-like Kinase 4 (ADP-FP Assay) (AID 1795); note: % is set by controls: 0 for no effect and ±100 for the full control effect; nearly all actives have a fitted effect of over 60% in size
Outline: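 Recombinant human Clk4 (6.25 nM) phosphorylated RS repeat peptide (100 uM) with 1 uM ATP in Tris pH 7.5/MgCl2/EGTA/DTT/Triton buffer for one hour. ADP was quantified by Transcreener competitive fluorescence polarization against an ADP calibration curve.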

[16] = biological target: Ubiquitin carboxyl-terminal hydrolase 1 (Homo sapiens) (UniProt O94782); test: Inhibitors of USP1/UAF1: Pilot qHTS (AID 504865); note: nearly all actives have a fitted effect of over 35% in size; note: potency is the fitted concentration of half-maximal effect
Chain of Ubiquitin carboxyl-terminal hydrolase 1 (Homo sapiens) (O94782 whole entry, looked up): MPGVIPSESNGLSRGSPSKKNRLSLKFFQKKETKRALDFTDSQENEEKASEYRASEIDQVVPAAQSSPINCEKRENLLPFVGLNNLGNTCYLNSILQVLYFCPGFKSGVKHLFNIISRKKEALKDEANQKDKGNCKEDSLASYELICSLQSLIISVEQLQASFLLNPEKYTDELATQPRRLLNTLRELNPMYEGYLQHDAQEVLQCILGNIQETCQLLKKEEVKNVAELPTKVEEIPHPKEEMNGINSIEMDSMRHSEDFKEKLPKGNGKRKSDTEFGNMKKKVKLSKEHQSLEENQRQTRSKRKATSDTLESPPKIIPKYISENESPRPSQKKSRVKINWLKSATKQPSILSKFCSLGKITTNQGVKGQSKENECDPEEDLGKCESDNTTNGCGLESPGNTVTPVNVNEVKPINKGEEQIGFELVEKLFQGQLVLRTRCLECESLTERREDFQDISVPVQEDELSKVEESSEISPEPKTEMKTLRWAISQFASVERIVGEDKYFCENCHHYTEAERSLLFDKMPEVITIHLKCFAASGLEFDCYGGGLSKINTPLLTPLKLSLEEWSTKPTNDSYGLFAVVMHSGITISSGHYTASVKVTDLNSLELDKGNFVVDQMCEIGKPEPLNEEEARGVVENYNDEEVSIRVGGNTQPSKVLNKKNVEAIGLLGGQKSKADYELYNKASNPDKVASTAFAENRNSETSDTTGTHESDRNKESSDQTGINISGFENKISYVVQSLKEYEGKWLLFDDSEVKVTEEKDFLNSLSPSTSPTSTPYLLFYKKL
Outline: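 USP1/UAF1 complex (1nM) preincubated with compound 15 min at room temperature, then Ub-Rho substrate (150nM final) added. Fluorescence read kinetically at 480/540 nm, 6 reads every 60 seconds. Buffer: 50mM HEPES pH 7.8, 0.5mM EDTA, 0.1 mg/ml BSA, 1mM TCEP, 0.01% Tween-20.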

[17] = biological target: Dual specificity protein kinase CLK4 (Homo sapiens) (UniProt Q9HAZ1); test: qHTS Assay for Inhibitors of CDC-like Kinase 4 (ADP-Glo Assay) (AID 1771); note: % is set by controls: 0 for no effect and ±100 for the full control effect; nearly all actives have a fitted effect of over 70% in size
Outline: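 In this ADP-Glo format, 1 uM ATP and 100 uM RS peptide served as substrates for 25 nM Clk4 in Mg2+/EGTA/DTT/Triton buffer; reactions ran 1 hr at room temperature before luminescent ADP quantification.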

[18] = biological target: 3',5'-cyclic-AMP phosphodiesterase 4B (Homo sapiens) (UniProt Q07343); test: qHTS Assay for Inhibitors of PDE-IV (AID 607; active = well fitted activation curve with a large enough effect in the main read-out, with a control signal flat, not every such curve was filed as active; note: % of control where 0% means no effect)
Chain of 3',5'-cyclic-AMP phosphodiesterase 4B (Homo sapiens) (Q07343 whole entry, looked up): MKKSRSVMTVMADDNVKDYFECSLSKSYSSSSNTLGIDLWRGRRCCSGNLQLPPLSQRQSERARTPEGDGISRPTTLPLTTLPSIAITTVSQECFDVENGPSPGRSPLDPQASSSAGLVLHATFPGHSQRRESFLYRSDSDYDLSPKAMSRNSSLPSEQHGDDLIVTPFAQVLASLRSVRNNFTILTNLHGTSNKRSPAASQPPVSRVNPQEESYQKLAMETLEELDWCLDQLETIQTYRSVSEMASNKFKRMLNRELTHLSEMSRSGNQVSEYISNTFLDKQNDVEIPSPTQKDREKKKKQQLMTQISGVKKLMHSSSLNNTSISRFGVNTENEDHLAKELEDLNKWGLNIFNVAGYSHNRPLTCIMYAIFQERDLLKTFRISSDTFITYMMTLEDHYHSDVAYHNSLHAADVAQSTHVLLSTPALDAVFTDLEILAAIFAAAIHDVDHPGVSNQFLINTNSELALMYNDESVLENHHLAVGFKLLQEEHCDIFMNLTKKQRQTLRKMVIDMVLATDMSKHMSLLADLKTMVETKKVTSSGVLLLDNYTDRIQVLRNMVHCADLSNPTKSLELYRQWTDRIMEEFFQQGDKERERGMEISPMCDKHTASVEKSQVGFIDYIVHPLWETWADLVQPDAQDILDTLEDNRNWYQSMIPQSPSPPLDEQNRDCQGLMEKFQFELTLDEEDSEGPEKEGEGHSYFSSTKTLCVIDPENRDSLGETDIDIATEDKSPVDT
Outline: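 Cell-based read-out of cAMP via a modified cyclic nucleotide-gated channel and membrane potential dye (535/590 nm) in HEK293 cells expressing PDE4 endogenously. Compounds tested up to 22.9 uM final; 100 uM RO 20-1724 reference.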

[19] = qHTS Assay for Identification of Small Molecule Agonists for Hypoxia Response Element Signaling Pathway (AID 914; active = well fitted activation curve with a large enough effect in the signal ratio, with a control signal flat, not every such curve was filed as active; the % refers to the signal ratio; note: potency is the fitted concentration of half-maximal effect; for activation: % of control where 0% means no effect); details: ME-180 (cervical carcinoma) HRE-bla reporter, beta-lactamase ratio, CoCl2, 17 h; activation: stronger effect = higher value
Outline: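 Read-out: CCF4 FRET ratio of 460nm to 530nm emission (excitation 405nm) after 2.5 hours at room temperature, taken from HRE-bla ME-180 cells that had been exposed to compound and EC50 CoCl2 for 17 hours.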

[20] = Cell Viability qHTS for small molecule stabilizers of the endoplasmic reticulum resident proteome (AID 1508629); details: cell viability counter-screen, 100 nM thapsigargin for final 4 h
[21] = measured here: cell count channel max response
[22] = measured here: lipid channel max response

CN1CCN(c2ncnc3ccc(-c4ccccc4C#N)cc23)CC1
inactive: Potency [1] > 11.4 µM | activity change, negative = inhibition [2] 15.1% | activity change, negative = inhibition [4] -9.23% | activity, negative = inhibition [5] 19.8% | Potency [6] > 46 µM | Potency [7] > 46 µM | outcome [8] | Potency [9] | outcome [10] | activity change, negative = inhibition [11] 3.92% | Potency [12] | Potency [13]
active: Potency [3] 3.16 µM
-16%: max response [11, 22]
-20.1%: max response [11, 21]

Cc1ccccc1-c1nc(N2CCN(C)CC2)c2ccccc2n1
active: Potency [3] 3.98 µM | Potency [16] 28.2 µM | Potency [13] 20 µM
inactive: Potency [1] > 11.4 µM | activity change, negative = inhibition [2] 5.49% | activity change, negative = inhibition [4] 0.11% | activity, negative = inhibition [5] 0.381% | Potency [6] > 46 µM | Potency [7] > 46 µM | outcome [8] | Potency [9] | Potency [14] | Potency [15] | Potency [12]

Cc1ccccc1-c1nccc(Nc2ccc(F)cc2)n1
inactive: Potency [1] > 11.4 µM | activity change, negative = inhibition [2] -8.14% | activity change, negative = inhibition [4] -3.97% | activity, negative = inhibition [5] -11% | Potency [6] > 46 µM | outcome [8] | Potency [17] | Potency [15] | Potency [12] | Potency [13]

CN1CCN(c2nc(-c3ccccc3C(F)(F)F)nc3ccccc23)CC1
active: Potency [3] 10 µM | Potency [13] 14.1 µM
inactive: Potency [1] > 11.4 µM | activity change, negative = inhibition [2] -3.47% | activity change, negative = inhibition [4] -6.69% | activity, negative = inhibition [5] -4.43% | Potency [6] > 46 µM | Potency [7] > 46 µM | outcome [8] | Potency [18] | Potency [9] | activation [19] -4.44% | Potency [17] | Potency [15] | Potency [16] | Potency [12] | max response [20] 16.6%

c1cncc(-c2nc(N3CCNCC3)c3ccccc3n2)c1
active: Potency [3] 2.51 µM | Potency [13] 22.4 µM
inactive: Potency [1] > 11.4 µM | activity change, negative = inhibition [2] 8.36% | activity change, negative = inhibition [4] 7.65% | activity, negative = inhibition [5] 4.77% | Potency [6] > 46 µM | Potency [7] > 46 µM | outcome [8] | Potency [18] | Potency [9] | Potency [16] | Potency [12] | max response [20] 15.1%

CN1CCN(c2ncc3nc(-c4ccccc4)c(=O)n(CCc4ccccc4)c3n2)CC1
inactive: Potency [1] > 11.4 µM | Potency [6] > 9.22 µM | Potency [7] > 46 µM | outcome [8] | activity change, negative = inhibition [11] -1.95% | Potency [14] | Potency [17] | Potency [15] | Potency [16] | Potency [12]
active: Potency [19] 3.16 µM | Potency [13] 39.8 µM
-2.1%: max response [11, 21]
-5.21%: max response [11, 22]
